# MBNL1 CUG block = MBNL1-poly(CUG) RNA binding inhibition. TR-FRET MBNL1-His/biotin-(CUG)12 binding, 665/545 ratio. Potency, µM (series often up to 57.5 µM), inactives show at the highest dose activity change, negative = inhibition, most hits filed as inhibitors. actives 0.036% (n = 280,000). AID 2675; active = well fitted inhibition curve with a large enough effect in the signal ratio, with a control signal flat, not every such curve was filed as active; inconclusive = small, poorly fitted or top-dose-only effect, or effect the other way, or a change in a side signal; inactive = no such curve, though single readings can be large or run the other way; the % refers to the signal ratio; also: potency is read from the fitted curve at half-maximal effect; % is scaled to controls: 0 for no effect and ±100 for the full control effect
# Target sequence (Q9NR56 whole entry, looked up): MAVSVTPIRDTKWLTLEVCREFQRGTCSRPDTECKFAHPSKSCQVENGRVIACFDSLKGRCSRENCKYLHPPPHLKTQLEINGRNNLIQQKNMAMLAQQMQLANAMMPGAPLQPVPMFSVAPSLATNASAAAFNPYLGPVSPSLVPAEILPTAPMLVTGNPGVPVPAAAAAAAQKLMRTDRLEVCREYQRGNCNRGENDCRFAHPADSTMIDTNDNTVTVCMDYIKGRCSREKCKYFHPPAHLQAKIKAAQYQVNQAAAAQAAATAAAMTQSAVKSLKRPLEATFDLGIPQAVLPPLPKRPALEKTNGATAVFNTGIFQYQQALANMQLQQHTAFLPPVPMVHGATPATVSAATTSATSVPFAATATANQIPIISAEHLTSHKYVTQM
#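 TR-FRET readout: Ex 340 nm, 665/545 nm emission ratio, normalized to buffer-only (basal) and MBNL1-(CUG)12 controls. Complex of MBNL1-His with Biotin-(CUG)12, compounds 92 nM–58 uM, incubated 60 min at room temperature.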
# DRD3 agonist = activates the human D3 dopamine receptor | P35462 | D3R DiscoveRx beta-arrestin cells, luminescence, 90 min | max activation, % | actives 0.58% (n = 410,000); in the data active = max activation above about 30%; also: 0% is about no effect
# Target sequence (P35462 whole entry, looked up): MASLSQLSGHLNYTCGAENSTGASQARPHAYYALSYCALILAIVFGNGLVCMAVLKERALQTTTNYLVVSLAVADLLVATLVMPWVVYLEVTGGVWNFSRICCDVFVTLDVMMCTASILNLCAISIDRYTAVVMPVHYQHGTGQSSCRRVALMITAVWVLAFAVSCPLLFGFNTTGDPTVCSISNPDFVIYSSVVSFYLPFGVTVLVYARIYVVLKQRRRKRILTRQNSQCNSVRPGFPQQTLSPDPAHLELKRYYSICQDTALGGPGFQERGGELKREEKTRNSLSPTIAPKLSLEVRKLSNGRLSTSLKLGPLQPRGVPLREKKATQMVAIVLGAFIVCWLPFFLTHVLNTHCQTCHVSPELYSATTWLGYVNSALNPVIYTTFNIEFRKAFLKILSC
#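 Agonist mode: compounds and dopamine controls were applied to plated cells for 90 min at 37 degrees C after an overnight attachment at 1500 cells/well. Luminescent read-out followed 30 - 60 minutes at room temperature with DiscoveRx detection reagent.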
# PTHR1 ag = PTHR1 (human) receptor agonism. Q03431. HEK293 GP2 PTHR1 cells, GloSensor cAMP luminescence, 1 h. Potency, µM (doses to about 115 µM), for inactives: at the top dose activation, usual class: activators. actives 0.075% (n = 410,000). AID 743266; also: potency is read from the fitted curve at half-maximal effect; nearly all actives have a fitted effect of over 55% in size
#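 HEK-293-derived GP2 cells expressing PTHR1 and a GloSensor cAMP reporter, 3,000/well, plated overnight, given luciferin plus IBMX (each 0.5 mM as added) for 1 h at 37 °C, then compound for 1 h at 37 °C. Luminescence was read after 15 min at room temperature.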
# CBFb RUNX1 block = inhibitors of human CBF-beta and RUNX1 interaction; Q01196+Q13951; Potency, µM (top dose mostly 59.8 µM), for the others: at the highest dose activity, negative = inhibition, most hits filed as inhibitors; AlphaScreen CBFb-His/RUNX1-biotin binding, biochemical; 230,000 tested, under 10 active; also: % of control where 0% means no effect
#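 His-tagged CBF-beta and biotinylated RUNX1 (30 nM each) were premixed 20 min at room temperature, exposed to compound for 15 min, then given nickel-chelate and streptavidin AlphaScreen beads (50 ng each). After 90 min, AlphaScreen signal was read.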
# a7 integrin act = integrin-mediated muscular dystrophy alleviation activation | alpha7betagal myoblasts, beta-gal FDG fluorescence, 48 h | Potency, µM (highest dose often 38.3 µM), for the others: top-dose activation, actives largely listed as activators | actives 0.064% (n = 350,000) | AID 624291;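 also: potency is read from the fitted curve at half-maximal effect; 100% = response of the positive control SU9516; nearly all actives have a fitted effect of over 60% in size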
#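 alpha7betagal+/- myoblasts (passage 13, 250/well) treated 48 h at 37C with compounds at 1:260 dilution of DMSO stock. Lysed, then beta-galactosidase activity read as FDG fluorescence (ex 480/em 540) after 30 min, with pre-read for autofluorescence.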
# D3 antag = D3 dopamine receptor (human) antagonism; P35462; D3R cells, DiscoveRx beta-arrestin luminescence, antagonist mode; hits give low values; max response, negative = inhibition, %; actives 2.5% (n = 360,000); in the data active = max response below about -50%; inconclusive = no clear call, values can overlap the other calls; also: % is scaled to controls: 0 for no effect and ±100 for the full control effect
#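 Cells expressing the human receptor were seeded at 1500 cells/well, incubated overnight at 37 degrees C in 5% CO2, then exposed to library compounds with dopamine controls for 90 minutes at 37 degrees C before luminescent detection.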
# * marks the source's active call; other numbers are inactive results; i = inactive; ? = inconclusive; . = no result shown; [ ] = dose if it differs, or a comment. Shown are actives, neighbours in structure and some others; about 2.8% of the full set was active somewhere. Unless noted, calls follow the shape of the dose curve; as a rule, active = well fitted curve in the direction sought with a large enough effect; inconclusive = small, poorly fitted or top-dose-only effect, or another doubt; inactive = no such curve, though single readings can be large; an effect the other way counts as inactive or inconclusive.
SMILES,MBNL1 CUG block,DRD3 agonist,PTHR1 ag,CBFb RUNX1 block,a7 integrin act,D3 antag
CC1CN(S(=O)(=O)c2cccc(C(=O)NCC(c3cccs3)N3CCOCC3)c2)CC(C)O1 (stereo not drawn),.,-14.7,-6.4%,.,-11.4%,-11.3
CSCCC(NC(=O)c1ccco1)C(=O)NCCc1ccc(Cl)cc1 (stereo not drawn),.,-12.9,i,.,42.7%,0.5
O=C(OCC(O)C(O)C(O)COC(=O)c1ccccc1)c1ccccc1 (stereo not drawn),.,21.7,i,.,-9.3%,25.3
Cc1ccc(NC(=O)Cn2c(=O)oc3cc(S(=O)(=O)NCc4ccccc4)ccc32)cc1,.,3.3,-27.6%,.,.,.
COc1ccc(/C=C2\CCC(C3CCCC3)C2=O)cc1 (stereo not drawn),-2.7%,0.2,-30.9%,.,1.5%,16.3
CCOC(=O)c1ccc(NC(=O)c2nc[nH]c2C(=O)NCCCCNC(=O)c2[nH]cnc2C(=O)Nc2ccc(C(=O)OCC)cc2)cc1,.,2.7,i,.,16.5%,99.6
CCOc1ccc(CNC(=O)C2CCN(c3nn4c(=O)cc(C)nc4s3)CC2)cc1,1.8%,3.4,?,.,-0.1%,-9.9
Nc1ccc(C#Cc2ccc3oc4ccccc4c(=O)c3c2)cc1,.,58.9*,-21.0%,.,?,168.9
Clc1ccc2c(c1)C(N1CCNCC1)Cc1ccccc1S2 (stereo not drawn),1.3%,-26.2,-4.2%[57.5 µM],-0.6%,-63.5%,-55.6*
CCOC(=O)C1CCCN(Cc2ccc(OC)c(OCc3ccccc3)c2)C1 (stereo not drawn),-2.6%,-27.6,i,.,6.9%,-83.8*
Nc1nc(-c2ccco2)c(-c2ccco2)s1,18.4%,-12.1,i,-18.0%,16.8%,-57.7*
COc1cccc(CNC(=O)c2cc(C)nc3c2c(C)nn3-c2ccc(C)cc2)c1,.,36.6*,-18.5%,.,.,.
O=C(CCc1nc2ccccc2c(=O)[nH]1)Nc1ccc(F)cc1,-8.9%,-2.8,-12.5%,9.5%,-11.8%,-53.7*
CO/N=C(\C(=O)N[C@@H]1C(=O)N2C(C(=O)O)=C(CSC(=O)c3ccco3)CS[C@H]12)c1csc(N)n1,.,-4.8,.,.,.,.
CC(C)(C)c1ccc(-n2nc(C#N)c(Cl)cc2=O)cc1,?,-8.6,-23.0%,-6.5%,-64.4%,-94.6*
COc1ccc2c(c1OC)C(=O)OC2CC(=O)O (stereo not drawn),-1.5%,0.1,i,0.2%,19.4%,-54.5*
O=C(Cn1ncc(Cl)c(Cl)c1=O)c1ccc2c(c1)OCCO2,.,-13.5,-55.7%,.,-52.6%,-54.1*
Cc1ccccc1OCCN1CCCC1,0.5%,-13.3,i,.,12.0%,?
Oc1ccccc1CNc1nc2ccccc2n1CCN1CCCCC1,?,-13.4,-16.6%,-6.6%,-2.9%,-74.2*
c1ccc(Cc2noc(CN3CCN(CCOc4ccccc4)CC3)n2)cc1,6.6%,15.8,-50.7%,8.5%,34.2%,-53.3*
CCCCCCC1CC(CCc2nc(=S)[nH][nH]2)C(=O)O1 (stereo not drawn),-2.4%,-1.6,-38.7%,-7.6%,8.5%,-12.7
O=c1cc(CN2CCN(c3ccccc3F)CC2)c2cc3c(cc2o1)CCCC3,-2.5%,-28.6,-3.1%,-1.2%,27.2%,-61.9*
c1ccc(CN2CCN(CCOCCOc3cccc4ccccc34)CC2)cc1,-4.1%,-15.4,-15.5%,-7.7%,-33.3%,?
CN(C)CCOc1cccc(Cl)c1,-11.7%,-5.4,i,-0.8%,-6.9%,?
CCCc1nc2ccccc2n1CCOc1ccccc1,11.4%,-5.3,-14.7%[57.5 µM],3.3%,-0.1%,-62.2*
SMILES,MBNL1 CUG block,DRD3 agonist,PTHR1 ag,CBFb RUNX1 block,a7 integrin act,D3 antag
CC1CCN(CCCn2c(=S)[nH]c3ccc(N4CCOCC4)cc3c2=O)CC1,-2.6%,-54.8,-1.0%[57.5 µM],2.3%,-4.3%,-80.9*
COc1ccccc1NC(=O)c1cc2ccc(O)cc2o/c1=N\O,-24.1%,-2.4,-10.0%[57.5 µM],1.3%,-16.5%,-74.8*
CC(C)Oc1ccc(CN2CCC2(C)C(=O)Nc2cccc3cccnc23)cc1 (stereo not drawn),.,-21.6,i,.,.,-92.0*
Cc1ccc(NC(=O)CN2C=NS(=O)(=O)c3ccccc32)c(C)c1,.,-8.4,i,.,.,.
O=C(c1ccc(CN2CCc3ccccc3C2)cc1)N1CCN(c2ccccc2)CC1,?,0.5,-32.1%,?,-14.5%,-62.3*
CC(=O)Nc1nc2ccccc2n1Cc1ccc(Cl)cc1,1.1%,4.1,i,9.5%,-3.2%,13.6
NC(=O)c1ccc(NC(=O)CN2CCN(C(=O)c3ccco3)CC2)cc1,1.4%,13.6,-19.7%,.,-35.8%,8.4
CN1CCN(c2oc(-c3ccccc3Cl)nc2S(=O)(=O)c2ccccc2)CC1,-3.0%,-7.0,i,.,9.4%,-78.9*
COc1ccc(CCCC(=O)NCc2ccccc2)cc1C,.,-3.6,-24.7%,-0.1%,-22.8%,-5.4
Cc1ccc2nc(Nc3ccc4[nH]c(=O)[nH]c4c3)c(-n3nc(C)cc3C)nc2c1,-2.9%,69.0*,i,-0.8%,-58.3%,30.3
Cc1nn2c(N3CCN(C)CC3)c3c(nc2c1-c1ccccc1)CCCC3,-4.6%,-12.1,?,8.5%,10.7%,-50.4*
Cc1cccc(NC(=O)c2c(O)c3ccccc3n(C)c2=O)c1,?,2.1,-40.7%,.,-0.5%,0.9
CCN1CCN(C(c2cccc(Cl)c2)c2c(O)cc(C)n(CCOC)c2=O)CC1 (stereo not drawn),.,1.5,i,.,.,.
CCCCCCCCCC[N+](C)(C)CC/C=C1/c2ccccc2Sc2ccc(Cl)cc21,2.4%,-2.1,i,.,-56.6%,-113.2*
Cc1ccc(CNCc2ccccc2Cl)cc1,0.7%,-13.4,-2.2%[57.5 µM],8.4%,8.1%,-67.4*
CCOC(=O)Cc1csc(NC(=O)CC)n1,-5.3%,0.2,-6.6%[57.5 µM],8.5%,0.8%,-0.2
O=C(N/N=C/c1ccc(-c2ccccc2[N+](=O)[O-])o1)c1cccnc1,?,-1.9,i,-1.3%,-50.4%,-58.6*
CC(Oc1ccc(Cl)cc1Cl)C(=O)Nc1cccnc1 (stereo not drawn),?,-2.5,-3.2%[57.5 µM],-1.9%,5.8%,-52.5*

# Screening data deposited in PubChem BioAssay by National Center for Advancing Translational Sciences (NCATS).
